# The campaign covered roughly 65,000 compounds. About 2,100 (3.2%) showed an effect of 50% or more. The median lay at about -52%. Shown is part of a subset that was picked to be rich in strong results.
# Tested on: Plasmodium falciparum
# Assay: Screen against P. falciparum Asexual Blood Stage (ABS), at 5uM
# Type: functional, Dd2
# Details: tested at 5 uM
row,SMILES,INHIBITION [%]
1,O=C1NCc2ccccc2CC12CCN(Cc1ccncc1Cl)C2 (stereo not given),-32
2,CCC1CN(CC(=O)NCCN2CCCCCC2)c2ccccc2S1 (stereo not given),73.8
3,CC(C)c1ccc(CN2CCC3(CCCN(c4nncs4)C3)C2)cc1 (stereo not given),73.6
4,CCNC(=O)C(C)NC(=O)c1cnc(-c2ccc(C)cc2C)s1 (stereo not given),71.5
5,COCCN1CC[C@]2(CN(Cc3cccnc3)C[C@H]2C)C1=O,25.1
6,c1cc(CN2CCSC3(CCCCC3)C2)no1,-170
7,CCn1ccnc1CN1CCCC1C(=O)Nc1nccs1 (stereo not given),85
8,COc1cccc2c(=O)n(C3CCCNC3)cnc12 (stereo not given),-35.5
9,Cc1cc(C(F)(F)F)nc(N2CCN3CCCC3C2)n1 (stereo not given),-144
10,O=C(Cc1cccs1)N1C[C@@H]2OCCN(CC3CCCC3)[C@@H]2C1,-96.4
11,Fc1cccnc1O[C@@H]1CN(Cc2ccccn2)[C@@H]2CCCO[C@@H]21,-14
12,CSc1ncc(CN2C[C@@H]3CC[C@H]2CN(C2CCOCC2)C3)cn1,-18.2
13,Cc1ccc2c(n1)N(CC1CC1)CCN(S(=O)(=O)C1CC1)C2,-28.5
14,COc1cc(CN2CCCC(Nc3cccc(F)c3)C2)cc(Cl)c1O (stereo not given),91.7
15,Cn1cccc1CNCC1CCCn2cc(C(C)(C)C)nc21 (stereo not given),75.7
16,c1cnc(N2CCC3(CCCN(CC4CC4)C3)CC2)nc1,41.7
17,c1cnnc(N2CCCC2CNCc2nc(-c3cccs3)no2)c1 (stereo not given),72.2
18,COc1cccc(CC(C)NC(=O)NC(C)C)c1 (stereo not given),-64.2
19,CC(C)Nc1nc2c(c(NC3CC3)n1)CN(C(=O)Cc1ccsc1)CC2,75.6
20,CN(C)C(=O)COC[C@@]12CCC[C@@H]1CNC2,-23.4
21,CCN(CC1CCCN(CCc2cccc(OC)c2)C1)C(=O)CN(C)C (stereo not given),83.3
22,Cc1cccc(CN2CC[C@H]3OCC[C@@]3(C(=O)N3CCCO3)C2)n1,-77.9

row,SMILES,INHIBITION [%]
1,CC(C)NC(=O)C1CCC2(CCNCC2)C1 (stereo not given),-81.9
2,COc1ccc(C2SCC(=O)Nc3ccsc32)cc1OC (stereo not given),-6.6
3,Cc1n[nH]c2c1C(c1ccc(O)c(Cl)c1)SCC(=O)N2 (stereo not given),-65.6
4,Cc1ccc2c(n1)N(C)CCN(Cc1cnn(C)c1)C2,-35.9
5,Fc1cccc(CN2CCC(c3cc4ncccc4cn3)CC2)c1F,89.4
6,CC1(C)CC(N(Cc2cccnc2)Cc2cccc(F)c2)CC(C)(C)N1,76.6
7,Cc1nn(-c2ncccn2)c2c1C(c1cnn(C)c1)SCC(=O)N2 (stereo not given),-15
8,Cc1cc(N2CCC(NC(C)Cc3ccsc3)CC2)nc(C)n1 (stereo not given),85.8
9,CC(C)N(Cc1ccccn1)Cc1nc2c(cnn2C)c(=O)[nH]1,74.2
10,O=C1O[C@@H]2CN(Cc3ccsc3)C[C@@H]2N1Cc1ccccn1,-67.9
11,O=C(N[C@@H]1CN[C@H]2CCCO[C@H]21)c1cnccn1,-120
12,CCN1CCN(c2ccc(F)cc2C(C)NCc2cscn2)CC1 (stereo not given),81.1
13,O=C1CO[C@@H]2CN(Cc3cccnc3)C[C@H]2N1Cc1ccncc1,-6.5
14,C/C(=C\c1ccco1)CN(C)C(C)Cc1ccccn1 (stereo not given),-54.2
15,FC(F)(F)c1nc(C2CCNCC2)no1,-40.3
16,CCCN1C[C@@H]2CC[C@H]1CN(C(=O)Cc1c(C)[nH]c(CC)nc1=O)C2,-19.6
17,O=C(c1ccco1)N1C[C@H]2CCCN(Cc3ccncc3)[C@H]2C1,-19.6
18,CC(C)NC1CC2(CCNCC2)c2cc(F)ccc21 (stereo not given),11.4
19,COCC(=O)NC(C)Cc1cccc(Cl)c1 (stereo not given),-14.8
20,Cn1cccc1C(=O)N1CCN2C[C@H](Oc3cccnc3)C[C@H]2C1,30.4
21,c1cnc(N2CCO[C@H]3CN(CC4CC4)C[C@H]32)nc1,3.32
22,CC(C)C(CNCc1cccc2c1OCO2)N1CCOCC1 (stereo not given),76

row,SMILES,INHIBITION [%]
1,Cc1ncsc1CN1C[C@@H]2CCCO[C@@H]2[C@H](Nc2ccccn2)C1,-27.2
2,Cc1noc(C)c1CN1CCCC2(CCN(C(=O)NC3CC3)C2)C1 (stereo not given),-183
3,O=C1C[C@@H]2[C@H](CCN2Cc2ccccn2)N1Cc1ccncc1,19.2
4,Cc1noc(C)c1CN1C[C@@H]2COC[C@H](C(=O)N3CCCO3)[C@@H]2C1,-23.5
5,CC(C)N1CCN(C(=O)Cc2csc(-c3ccco3)n2)CC1,-22.2
6,CCn1cc(C2=CCN(CCCOc3ccccc3)CC2)cn1,82
7,Cc1cc(CN2CC[C@H]3C[C@H](c4nc(C5CC5)cs4)O[C@@H]3C2)no1,-15.2
8,O[C@@H]1C[C@H]2CN(Cc3ccsc3)[C@@H](Cc3ccccc3)CN2C1,71.6
9,CC(NCC1(N(C)C)CCOCC1)c1ccc(Cl)cc1 (stereo not given),74.6
10,CC(=O)N1CC2(CCNCC2)c2cc(C)ccc21,1.98
11,Cc1nnc([C@@H]2CC[C@@H]3[C@@H](CCN3Cc3ccccn3)O2)o1,-18
12,O=C(Cc1ccccc1F)N1CCN(Cc2noc(C3CC3)n2)CC1,-69
13,c1ccc(CN2C[C@H]3CCC[C@@]3(COCC3CCOCC3)C2)nc1,-45.1
14,Cc1cc(CN2C[C@H]3CCC[C@@]3(COCc3csc(C)n3)C2)no1,14.2
15,CNC(=O)CN1CCOCC12CCN(Cc1ccncc1)CC2,-20.5
16,Cc1nc(CN2CCO[C@H]3CN(C(=O)Cc4cccs4)C[C@H]32)cs1,-65.8
17,Cc1cccc(CN2C(=O)C[C@@H]3[C@@H]2CCN3Cc2ccsc2)n1,-13
18,Cc1nc(CN2CCOC3(CCCC3)C2)no1,-138
19,Cn1cc(CN2CCC3(CC2)C(=O)Nc2ccccc23)cn1,-74.2
20,CN1CCN(c2ncc(CNCCCc3cccc(F)c3)cn2)CC1,71.5
21,COCCN1CCN(c2cc(OC)ncn2)Cc2ccc(C)nc21,-102

# Reference: ChEMBL document CHEMBL4513216, “Probing the Open Global Health Chemical Diversity Library for Multistage-Active Starting Points for Next-Generation Antimalarials” (ACS Infect Dis, 2020)
